# Measured values from PubChem BioAssay (NCATS).
# Results filed as inconclusive are left out. Where a call stands in place of a potency, no number is given. Calls of active or inactive are those of the source. The call rests on the fitted dose curve; in most records, active means well fitted curve in the direction sought with a large enough effect; inconclusive means small, poorly fitted or top-dose-only effect, or another doubt; inactive means no such curve, though single readings can be large; an effect the other way counts as inactive or inconclusive.
# Biological target: Glutathione peroxidase 1 (Homo sapiens) (UniProt P07203)
# Experiment: Primary qHTS Assay for Inhibitors of Recombinant Selenoprotein Glutathione Peroxidase 1 (GPX1) (AID 1845191); further: nearly all actives have a fitted effect of over 65% in size
# Settings: recombinant GPX1, GR-coupled NADPH fluorescence, 15 min; series mostly up to 48.8 µM
# Outline: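 Recombinant GPX1 (10 nM final) was preincubated with compound for 30 min at room temperature, then reacted with 1 mM GSH, 0.5 mM CHP, 0.5 mM NADPH and 100 nM glutathione reductase; NADPH fluorescence (340/450 nm) was read at 0 and 15 min.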
# Glutathione peroxidase 1 (Homo sapiens), sequence (P07203 whole entry, looked up): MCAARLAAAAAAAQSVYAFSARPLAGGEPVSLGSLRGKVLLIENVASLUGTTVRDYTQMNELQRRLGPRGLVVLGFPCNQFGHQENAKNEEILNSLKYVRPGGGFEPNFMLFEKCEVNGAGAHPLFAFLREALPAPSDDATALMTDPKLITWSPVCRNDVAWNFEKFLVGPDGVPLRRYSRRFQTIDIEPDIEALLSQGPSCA
row,Compound,Potency
1,C[C@]12CCC(=O)C(O)=C1CC[C@@H]1[C@@H]2CC[C@]2(C)C(=O)CC[C@@H]12,inactive
2,CC(C)=CC1C(C(=O)OCc2cccc(Oc3ccccc3)c2)C1(C)C (stereo unspecified),inactive
3,O=[N+]([O-])c1cc([As](=O)(O)O)ccc1O,inactive
4,Clc1ccc(COC(Cn2ccnc2)c2ccc(Cl)cc2Cl)cc1 (stereo unspecified),inactive
5,c1ccc2c(c1)Nc1ccccc1S2,inactive
6,Clc1ccc(CCC(Cn2ccnc2)Sc2c(Cl)cccc2Cl)cc1 (stereo unspecified),inactive
7,CC(C)CC(N(C)C)C1(c2ccc(Cl)cc2)CCC1 (stereo unspecified),inactive
8,C=C1C[C@@H]2[C@H](CC[C@]3(C)C(=O)CC[C@@H]23)[C@@]2(C)C=CC(=O)C=C12,inactive

# Biological target: Phospholipid hydroperoxide glutathione peroxidase GPX4 (Homo sapiens) (UniProt P36969)
# Experiment: Primary qHTS Assay for Inhibitors of Recombinant Selenoprotein Glutathione Peroxidase 4 (GPX4) (AID 1845192); further: nearly all actives have a fitted effect of over 65% in size
# Settings: recombinant GPX4, GR-coupled NADPH fluorescence, 15 min; series mostly up to 50 µM
# Outline: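 GR-coupled readout: 100 nM GR, 1 mM GSH, 0.5 mM NADPH; NADPH fluorescence (ex 340/em 450 nm) read at t=0 and after 15 min RT. GPX4 200 nM, preincubated 30 min with compound; substrate 0.5 mM CHP.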
# Phospholipid hydroperoxide glutathione peroxidase GPX4 (Homo sapiens), sequence (P36969 whole entry, looked up): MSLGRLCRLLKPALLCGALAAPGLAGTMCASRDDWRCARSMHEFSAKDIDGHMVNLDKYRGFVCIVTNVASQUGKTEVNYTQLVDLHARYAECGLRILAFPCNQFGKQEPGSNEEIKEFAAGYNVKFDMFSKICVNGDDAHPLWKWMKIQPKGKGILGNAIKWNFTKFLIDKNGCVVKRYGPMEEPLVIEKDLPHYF
row,Compound,Potency
1,CCC(COC(=O)c1cc(OC)c(OC)c(OC)c1)(c1ccccc1)N(C)C (stereo unspecified),inactive
2,N[C@@H]1C[C@H]1c1ccccc1,inactive
3,N[C@@H](Cc1ccc(N(CCCl)CCCl)cc1)C(=O)O,inactive
4,COC[C@@H](NC(C)=O)C(=O)NCc1ccccc1,inactive
5,CC(C)(C)CC(C)(C)c1ccc(O)cc1,inactive
6,C=CCN1CC[C@]23c4c5ccc(O)c4O[C@H]2C(=O)CC[C@@]3(O)[C@H]1C5,inactive
7,Cc1cc(SCc2sc(-c3ccc(C(F)(F)F)c(F)c3)nc2C)ccc1OCC(=O)O,inactive
8,NCC1(CC(=O)O)CCCCC1,inactive
9,FC(F)(F)c1cccc(C2=CCN(CCc3ccc4ccccc4c3)CC2)c1,inactive
10,C[C@]12CC[C@H]3[C@@H](CCC4=CC(=O)CC[C@@H]43)[C@@H]1CC[C@@H]2OC(=O)CCc1ccccc1,inactive
11,CCC(C(N)=O)N1CCCC1=O (stereo unspecified),inactive
12,COc1ccc(Cc2nccc3cc(OC)c(OC)cc23)cc1OC,inactive
13,C#CCN(C)[C@H](C)Cc1ccccc1,inactive
14,CCCC1CCCCN1 (stereo unspecified),inactive
15,O=C1CC[C@@]2(O)[C@H]3Cc4ccc(O)c5c4[C@@]2(CCN3CC2CC2)[C@H]1O5,inactive
16,Cc1cccc(C)c1NC(=O)CN1CCCC1=O,inactive
17,CNC(=O)N1N=C(c2ccc(N)cc2)c2cc3c(cc2CC1C)OCO3 (stereo unspecified),inactive
18,Oc1cc(Cl)ccc1Oc1ccc(Cl)cc1Cl,inactive
19,Oc1ccccc1-c1ccccc1,inactive
20,C[C@]12CCC(=O)C(O)=C1CC[C@@H]1[C@@H]2CC[C@]2(C)C(=O)CC[C@@H]12,inactive
21,CC(C)=CC1C(C(=O)OCc2cccc(Oc3ccccc3)c2)C1(C)C (stereo unspecified),inactive
22,O=[N+]([O-])c1cc([As](=O)(O)O)ccc1O,inactive
23,Clc1ccc(COC(Cn2ccnc2)c2ccc(Cl)cc2Cl)cc1 (stereo unspecified),inactive
24,Fc1ccc(C(OCCN2CCN(CCCc3ccccc3)CC2)c2ccc(F)cc2)cc1,inactive
25,c1ccc2c(c1)Nc1ccccc1S2,inactive
26,Clc1ccc(CCC(Cn2ccnc2)Sc2c(Cl)cccc2Cl)cc1 (stereo unspecified),inactive
27,CC(C)CC(N(C)C)C1(c2ccc(Cl)cc2)CCC1 (stereo unspecified),inactive
28,C=C1C[C@@H]2[C@H](CC[C@]3(C)C(=O)CC[C@@H]23)[C@@]2(C)C=CC(=O)C=C12,inactive

# Tested on: not listed separately
# Experiment: Quantitative High-Throughput drug screen in 47 multiple myeloma cell lines against the NCATS MIPE library collection: FR4_PLB cell viability assay (AID 1918924; further: nearly all actives have a fitted effect of over 35% in size; further: potency means the concentration at half of the fitted maximal effect)
# Settings: FR4_PLB myeloma cells viability, CellTiter-Glo ATP, 48 h; series mostly up to 45.8 µM
# Outline: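 CellTiter-Glo luminescence (ATP) after 48 h compound exposure, 37C/5% CO2; 500 cells/well; MIPE 4.0 approved/investigational drugs pinned in; DMSO = 100%, media only = 0% viability.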
row,Compound,Potency
1,N[C@@H](Cc1ccc(N(CCCl)CCCl)cc1)C(=O)O,20.9 µM (active)
2,COC[C@@H](NC(C)=O)C(=O)NCc1ccccc1,inactive
3,Cc1cc(SCc2sc(-c3ccc(C(F)(F)F)c(F)c3)nc2C)ccc1OCC(=O)O,inactive
4,NCC1(CC(=O)O)CCCCC1,inactive
5,C#CCN(C)[C@H](C)Cc1ccccc1,inactive
6,O=C1CC[C@@]2(O)[C@H]3Cc4ccc(O)c5c4[C@@]2(CCN3CC2CC2)[C@H]1O5,inactive
7,Fc1ccc(C(OCCN2CCN(CCCc3ccccc3)CC2)c2ccc(F)cc2)cc1,20.9 µM (active)

# Tested on: not listed separately
# Experiment: Quantitative High-Throughput drug screen in 47 multiple myeloma cell lines against the NCATS MIPE library collection: Delta47_JCRB cell viability assay (AID 1918925; further: nearly all actives have a fitted effect of over 45% in size; further: potency means the concentration at half of the fitted maximal effect)
# Settings: Delta47 myeloma viability, CellTiter-Glo ATP, 48 h; series mostly up to 45.8 µM
# Outline: (§1)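 CellTiter-Glo ATP luminescence gave viability after 48 h compound treatment at 37C of 500 multiple myeloma cells per well. Normalisation used DMSO-only wells as 100% and media-only wells as 0% viability; primary qHTS of approved and investigational drugs.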
row,Compound,Potency
1,N[C@@H](Cc1ccc(N(CCCl)CCCl)cc1)C(=O)O,13.2 µM (active)
2,COC[C@@H](NC(C)=O)C(=O)NCc1ccccc1,inactive
3,C#CCN(C)[C@H](C)Cc1ccccc1,inactive
4,Cc1cccc(C)c1NC(=O)CN1CCCC1=O,inactive
5,CNC(=O)N1N=C(c2ccc(N)cc2)c2cc3c(cc2CC1C)OCO3 (stereo unspecified),1.48 µM (active)
6,Fc1ccc(C(OCCN2CCN(CCCc3ccccc3)CC2)c2ccc(F)cc2)cc1,8.33 µM (active)

# Tested on: not listed separately
# Experiment: Quantitative High-Throughput drug screen in 47 multiple myeloma cell lines against the NCATS MIPE library collection: EJM_DSMZ cell viability assay (AID 1918926; further: nearly all actives have a fitted effect of over 30% in size; further: potency means the concentration at half of the fitted maximal effect)
# Settings: EJM myeloma cell viability, CellTiter-Glo ATP, 48 h; series mostly up to 45.8 µM
# Outline: as §1
row,Compound,Potency
1,N[C@@H](Cc1ccc(N(CCCl)CCCl)cc1)C(=O)O,14.8 µM (active)
2,COC[C@@H](NC(C)=O)C(=O)NCc1ccccc1,inactive
3,Cc1cc(SCc2sc(-c3ccc(C(F)(F)F)c(F)c3)nc2C)ccc1OCC(=O)O,inactive
4,NCC1(CC(=O)O)CCCCC1,inactive
5,Cc1cccc(C)c1NC(=O)CN1CCCC1=O,inactive
6,CNC(=O)N1N=C(c2ccc(N)cc2)c2cc3c(cc2CC1C)OCO3 (stereo unspecified),11.8 µM (active)
7,Fc1ccc(C(OCCN2CCN(CCCc3ccccc3)CC2)c2ccc(F)cc2)cc1,13.2 µM (active)
